# KLF5 inh: kruppel-like factor 5 inhibition | DLD-1 KLF5 promoter-luciferase reporter, luminescence | inhibition, % at 5 µM | actives 0.23% (n = 290,000) | AID 1700;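 active means inhibition above a per-plate limit of that plate's mean compound inhibition plus 3 SD, cut at about 60% in these data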;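 further: 0% = DMSO wells and 100% = LY294002 at 200 µM; higher means less KLF5 promoter-driven luciferase light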
# GPR7 antag: blocks human GPR7 receptor signaling; P48145; GPR7-expressing cells, fluorescence antagonist assay; inhibition, % at 4.4 µM; actives 1.1% (n = 290,000); in the data active means inhibition above about 16%, passing the limit was not always enough;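 further: cells stimulated with the agonist NPW; 0% = agonist with vehicle and 100% = vehicle without agonist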
# Target sequence (P48145 whole entry, looked up): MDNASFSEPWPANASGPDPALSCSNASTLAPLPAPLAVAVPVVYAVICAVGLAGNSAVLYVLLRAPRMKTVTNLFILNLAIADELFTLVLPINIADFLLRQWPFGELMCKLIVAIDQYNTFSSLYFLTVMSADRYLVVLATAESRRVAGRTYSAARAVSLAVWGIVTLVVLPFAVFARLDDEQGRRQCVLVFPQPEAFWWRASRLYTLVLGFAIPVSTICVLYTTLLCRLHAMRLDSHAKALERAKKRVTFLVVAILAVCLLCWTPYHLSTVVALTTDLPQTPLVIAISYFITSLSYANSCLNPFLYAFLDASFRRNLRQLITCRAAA
# Ba/F3 V617F tox: reduce viability of Ba/F3 cells dependent on JAK2V617F | Ba/F3 EpoR-JAK2V617F viability, ATP luminescence | inhibition, % at 5.6 µM | actives 1.1% (n = 220,000) | AID 1446;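 active means inhibition above the campaign mean plus 3 SD over all tested compounds, cut at about 24% in these data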;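 further: cytokine-independent growth of Ba/F3 cells driven by EpoR plus mutant JAK2; 0% = DMSO-treated cells and 100% = JAK inhibitor I control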
# DNA FID counter: displaces DNA intercalator in HCV helicase counter-screen; actives 0.17% (n = 290,000); DNA fluorescent intercalator displacement, fluorescence; inhibition, % at 7.9 µM; AID 1845; in the data active means inhibition above about 37%;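 further: 0% = vehicle and 100% = reference compound; higher means more ethidium bromide displaced from hairpin DNA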
# IEC-6 cytotox: kills IEC-6 intestinal cells in KLF5 counter-screen; IEC-6 cytotoxicity, luminescence viability; inhibition, % at 5 µM; actives 0.78% (n = 290,000);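 further: 0% = plate median of test compound wells and 100% = cytotoxic reference compound wells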
# BaF3 parental: parental Ba/F3 viability inhibition as JAK2V617F counter-screen. CellTiter-Glo ATP luminescence. inhibition, % at 5.6 µM. actives 1.1% (n = 220,000);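 active means inhibition above a per-campaign cutoff, the mean inhibition of all tested compounds plus 3 SD, cut at about 27% in these data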;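 further: 0% = DMSO wells and 100% = JAK Inhibitor I control wells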
# IEC-6 cytotox cf: IEC-6 cytotoxicity, confirmation assay. shares compounds with IEC-6 cytotox. IEC-6 rat intestinal epithelial viability, luminescence. inhibition, % at 5 µM. actives 63% (n = 1,900);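 further: 0% = vehicle and 100% = reference cytotoxic drug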
# An asterisk follows results filed as active; / = not tested or not shown. An excerpt weighted towards active compounds, which were near 2.6% of everything screened. Unless noted, no stated cut-off is given here; in the data, active means inhibition above about 22%; inactive means the rest.
SMILES,KLF5 inh,GPR7 antag,Ba/F3 V617F tox,DNA FID counter,IEC-6 cytotox,BaF3 parental,IEC-6 cytotox cf
COc1ccc(-c2[nH]ncc2/C=N\NS(=O)(=O)c2ccccc2)cc1OC,0.7,-2.2,-4.5,-7.5,3.5,1.2,/
Cc1c(C(=O)N2CCOCC2)sc2ncnc(N3CCc4ccccc4C3)c12,-34.4,-13.5,-5.9,-16.3,2.6,2.1,/
CCOC(=O)/C(C#N)=N/Nc1c(C)n(C)n(-c2ccccc2)c1=O,-46.8,-1.5,-0.5,3.8,-2.5,6.5,/
Cc1cc(C)cc(NC(=O)NC(C)C2CCCO2)c1 (configuration not stated),-16.1,3.4,0.4,3.4,-4.7,7.0,/
CC1=C(C(=O)Nc2ccc(C)cn2)C(c2cnn(C)c2)C2=C(CCCC2=O)N1 (configuration not stated),-4.9,0.7,-1.0,-5.5,-7.3,2.4,/
Cc1ccc(S(=O)(=O)Oc2ccccc2/C=C2/SC(=O)NC2=O)cc1,9.9,-19.0,-0.3,-31.1,3.5,4.5,/
O=S(=O)(Nc1cc2nc3ccccc3nc2n1Cc1ccccc1)c1ccc(Cl)cc1,-50.6,16.1,-1.2,-6.7,-3.2,4.7,/
COc1ccc(CNC(=O)C/C(C)=N/NC(=O)c2cc(OC)cc(OC)c2)cc1,39.0,19.0,/,-22.4,77.3*,/,5.3
COc1ccc(C2CN=NC2C(=O)c2ccccc2)cc1 (configuration not stated),-13.0,2.9,-1.3,-10.9,-1.5,-1.1,/
COc1cc(CNn2cn[nH]c2=S)ccc1OCC(=O)NC(C)(C)C,-8.4,-17.2,/,-16.3,-6.9,/,/
COc1cc(NC(=O)c2ccc(C)c([N+](=O)[O-])c2)ccc1NC(=O)c1ccco1,-46.1,10.3,8.5,-8.9,5.0,12.6,/
Cc1ccc(/C=N/NC(=O)c2cc(-c3ccncc3)nc3ccccc23)o1,59.8,5.9,/,-26.4,65.2*,/,45.3*
O=C(/C=C/c1ccccc1[N+](=O)[O-])Nc1ccc(S(=O)(=O)Nc2ncccn2)cc1,-18.5,-26.3,/,-5.5,6.8,/,/
COc1cc(OC)cc(C(=O)N/N=C/c2ccc(OC)c(COc3ccc(F)cc3)c2)c1,40.7,21.6,9.6,-7.2,64.9*,55.0*,39.7*
Cc1c(N/N=C(\C#N)C(=O)c2ccccc2)c(=O)n(-c2ccccc2)n1C,37.2,-13.1,12.2,-7.7,38.7*,10.2,44.5*
Cc1sc2ncnc(Sc3nnnn3-c3ccccc3)c2c1C,-20.4,2.8,-2.3,-2.9,1.8,3.8,/
Cc1[nH]c2c(ccc3cccnc32)c1C,3.4,4.4,-6.0,-4.8,-1.2,-1.3,/
COc1ccc(S(=O)(=O)N2CCOc3ccccc32)cc1,51.7,20.2,/,-9.6,60.2*,/,37.3*
O=S(=O)(Nc1cccc2ncccc12)c1cccs1,7.9,5.2,-0.7,0.5,99.6*,2.7,102.4*
Cc1cccc(OCCN2C(=O)C(=O)c3cc(C)ccc32)c1,-25.6,9.3,85.7*,-6.8,78.8*,84.1*,56.4*
CC1CC(C)CN(S(=O)(=O)c2ccc3c(c2)n(C)c(=O)c(=O)n3C)C1 (configuration not stated),-37.5,-13.4,-5.2,1.7,-10.8,1.2,/
CN(C(=O)c1ccc2c(c1)OCO2)C1(C(=O)NC2CCCCC2)CCCCC1,-27.3,12.1,-1.8,-19.9,-2.2,-0.8,/
O=c1c(Br)c(Br)cnn1-c1ccccc1,-13.3,6.9,101.2*,-2.8,101.6*,50.2*,45.6*
C=CCN(CC=C)S(=O)(=O)c1ccc2nc(NC(=O)C(C)C)sc2c1,39.7,3.5,64.3*,-13.4,54.3*,76.0*,46.5*
COc1ccc(C(=O)N/N=C\c2ccc(OC)c(COc3ccccc3Br)c2)c(OC)c1,-29.1,13.2,/,-27.4,22.1*,/,8.9
SMILES,KLF5 inh,GPR7 antag,Ba/F3 V617F tox,DNA FID counter,IEC-6 cytotox,BaF3 parental,IEC-6 cytotox cf
CCOc1ccc(C2=Nn3c(nnc3-c3ccc(OC)cc3)SC2)cc1,-5.0,-0.2,72.6*,-16.3,34.4*,57.2*,51.6*
Cc1cccc(Nc2nc(N3CCCCC3)nc(N3CCCCC3)n2)c1,-7.3,-10.1,2.9,-3.6,0.3,0.5,/
O=C(N/N=C/c1ccc([N+](=O)[O-])o1)c1cc(-c2ccc(-c3ccccc3)cc2)nc2ccccc12,32.1,8.0,64.4*,-12.6,35.8*,61.5*,51.6*
CCN(c1ccc(OC)cc1)S(=O)(=O)c1ccc(-c2ccc(=O)[nH]n2)o1,-1.3,2.9,/,-24.0,-0.6,/,/
Cc1ccc(Nc2nc(N3CCOCC3)nc(N3CCOCC3)n2)cc1C,-5.9,-13.3,/,-45.4,84.3*,/,88.2*
COc1ccc(C(=O)c2ccc(Cl)c([N+](=O)[O-])c2)cc1,-29.6,-11.2,91.4*,-0.7,66.1*,91.2*,72.6*
Cc1cccc2cc(/C=N/Nc3ccc(C(=O)O)cc3)c(Cl)nc12,-127.9,6.2,11.1,-19.9,27.1*,8.9,48.0*
COc1ccc(N(C(=O)c2ccco2)C(C(=O)NC2CCCCC2)c2cccs2)cc1OC (configuration not stated),-22.6,-10.3,-2.1,-36.8,-0.9,-0.6,/
Cc1cc(C(=O)N[C@@H](c2ccccc2)[C@]2(C)C[C@H]2[C@@H](C)C(=O)Nc2ccc3ccccc3c2)no1,-16.9,1.9,-4.0,-22.7,-2.0,-2.0,/
Oc1ccc(Oc2ccc(Oc3ccc(O)cc3)cc2)cc1,-19.9,-6.6,/,-1.4,42.2*,/,-8.0
COc1ccc(OCc2cc(C(=O)NC3CCOC(C)(C)C3)no2)c2ccccc12 (configuration not stated),-32.0,-10.3,/,-10.3,41.8*,/,0.8
CCCCN(CCCC)CCNC(=O)c1cn(CC)c2ccc(S(=O)(=O)N3CCc4ccccc4C3)cc2c1=O,4.8,8.9,/,5.7,0.8,/,/
COc1ccc(OCc2cc(/C=N\NC(=O)c3ccccc3)ccc2OC)cc1,3.7,-0.7,/,-28.2,32.6*,/,9.1
O=C(Nc1nnc(CSCc2ccccc2F)s1)c1cccc([N+](=O)[O-])c1,4.2,16.6,-4.7,2.8,0.5,3.5,/
O=c1c2cn[nH]c2[nH]c(=S)n1-c1cccc2ccccc12,11.2,-1.1,-3.6,-2.7,-3.1,1.4,/
O=C(Nc1cccc(Cl)c1)c1cccc(Oc2ccc([N+](=O)[O-])cc2Cl)c1,-22.6,-7.7,1.6,10.3,2.5,6.8,/
O=c1oc2ccccc2cc1-c1cn2ccccc2n1,-26.9,-8.7,12.8,-0.9,7.8,12.7,/
O=C(O)c1ccc(N/N=C/c2cc3ccccc3nc2Cl)cc1,-76.1,2.5,11.6,-9.2,22.4*,1.5,31.3*
CC1=C(C(=O)OCc2ccc3c(c2)OCO3)C(c2ccc(Cl)cc2)NC(=O)N1 (configuration not stated),54.4,-2.9,73.8*,-23.4,82.2*,75.8*,71.8*
Cc1ccc(N/N=C(\Cc2nc3ccccc3[nH]2)c2ccccc2)cc1,4.9,0.1,14.0,-5.1,55.3*,19.2,60.9*

# Bioassay records: PubChem BioAssay, The Scripps Research Institute Molecular Screening Center
